These results are taken from publication PMC4336329 (PLoS ONE, 2015).

Each structure is given as a SMILES string. The whole screen tested about 310,000 compounds, of which about 14,000 (4.5%) showed an effect of 50% or more. The effect is printed as a negative number. The sample holds strong results, similar compounds and a random draw of the others, so the mix is not that of the screen.
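Note: peak tail current of the secondary pulse compared with the same well before compound.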

For this assay, the target named is human ether-à-go-go-related gene (hERG) potassium channel (human, UniProt Q12809). As to the kind of experiment: primary screen, population patch clamp on CHO cells stably expressing hERG; higher = less effect of the substance.
Sequence of human ether-à-go-go-related gene (hERG) potassium channel (Q12809 whole entry, looked up): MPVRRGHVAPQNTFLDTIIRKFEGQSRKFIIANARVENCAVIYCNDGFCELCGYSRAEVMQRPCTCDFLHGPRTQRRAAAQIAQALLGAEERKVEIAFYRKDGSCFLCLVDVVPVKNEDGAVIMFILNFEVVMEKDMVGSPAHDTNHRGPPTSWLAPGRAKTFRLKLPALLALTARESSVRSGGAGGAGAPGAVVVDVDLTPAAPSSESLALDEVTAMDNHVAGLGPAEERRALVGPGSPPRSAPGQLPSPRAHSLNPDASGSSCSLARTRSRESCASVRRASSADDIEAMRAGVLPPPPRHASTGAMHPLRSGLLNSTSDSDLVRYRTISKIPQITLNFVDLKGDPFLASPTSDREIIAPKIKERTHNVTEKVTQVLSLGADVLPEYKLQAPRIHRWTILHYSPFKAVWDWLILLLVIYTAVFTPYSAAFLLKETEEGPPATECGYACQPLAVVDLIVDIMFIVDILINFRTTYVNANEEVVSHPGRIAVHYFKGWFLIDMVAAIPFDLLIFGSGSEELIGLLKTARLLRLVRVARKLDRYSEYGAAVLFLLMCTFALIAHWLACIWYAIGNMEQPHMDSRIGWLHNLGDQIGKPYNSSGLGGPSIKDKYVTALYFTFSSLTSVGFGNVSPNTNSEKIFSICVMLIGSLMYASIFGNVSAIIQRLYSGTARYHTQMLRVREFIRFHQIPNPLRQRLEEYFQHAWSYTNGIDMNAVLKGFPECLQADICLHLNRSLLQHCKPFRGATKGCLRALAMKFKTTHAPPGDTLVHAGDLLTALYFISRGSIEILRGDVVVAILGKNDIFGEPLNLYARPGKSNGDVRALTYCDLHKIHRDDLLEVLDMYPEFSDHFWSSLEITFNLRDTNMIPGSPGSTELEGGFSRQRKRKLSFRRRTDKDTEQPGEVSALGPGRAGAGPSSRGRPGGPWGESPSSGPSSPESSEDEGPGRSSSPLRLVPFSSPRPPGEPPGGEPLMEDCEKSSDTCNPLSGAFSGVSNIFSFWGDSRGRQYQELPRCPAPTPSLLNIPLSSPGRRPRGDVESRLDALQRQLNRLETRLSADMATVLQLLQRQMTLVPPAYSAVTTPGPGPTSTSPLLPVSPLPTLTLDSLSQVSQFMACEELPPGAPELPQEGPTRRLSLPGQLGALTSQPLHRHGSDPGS
With `Cc1c(NC(=O)C2CC(c3ccc(F)cc3)=NO2)c(=O)n(-c2ccccc2)n1C` (stereo not drawn), the “hERG current change (%, negative = inhibition) at 10uM” value is -3.93%.

On to `O=C(c1ccc(Cl)cc1)N1CCC(C(=O)N2CCCc3ccccc32)CC1`, for which the “hERG current change (%, negative = inhibition) at 10uM” value is on record as -76.4%.

Take `Cl.OC(COCc1ccc2c(c1)OCO2)CN1CCC(Cc2ccccc2)CC1` (stereo not drawn): the “hERG current change (%, negative = inhibition) at 10uM” value is recorded as -87.6%.

With `Cc1ccc(S(=O)(=O)NCc2ccco2)c(C)c1C`, the “hERG current change (%, negative = inhibition) at 10uM” value was -4.4%.

For `CC1(C)c2ccccc2N(CC(N)=O)C12C=Cc1ccccc1O2` (stereo not drawn), the “hERG current change (%, negative = inhibition) at 10uM” value is -26%.

In the case of `CCCc1nnc(NC(=O)c2cc(OC)cc(OC)c2)s1`, the “hERG current change (%, negative = inhibition) at 10uM” value is recorded as -4.25%.

`CC(C)(C)OC(=O)N[C@@H](Cc1c[nH]c2ccccc12)c1nnc(SCC(N)=O)o1`: the “hERG current change (%, negative = inhibition) at 10uM” value is on record as -3.96%.

With `CC(=O)c1cc(C(=O)Nc2ccc3ccccc3c2)c(C)o1`, the “hERG current change (%, negative = inhibition) at 10uM” value stood at 13.8%.

`O=C1CC(c2ccccc2)c2ccccc21` (stereo not drawn): the “hERG current change (%, negative = inhibition) at 10uM” value is 8.78%.

In the case of `CC1CN(C(=O)c2cccc(COc3ccccc3Cl)c2)CC(C)O1` (stereo not drawn), the “hERG current change (%, negative = inhibition) at 10uM” value was -49.3%.

`O=[N+]([O-])c1ccc(N2CCN(S(=O)(=O)c3cnc[nH]3)CC2)cc1`: the “hERG current change (%, negative = inhibition) at 10uM” value is listed as -59.8%.

Regarding `COc1cc(SC)ccc1C(=O)Nc1cccc(S(=O)(=O)NC2=NCCCCC2)c1`, the “hERG current change (%, negative = inhibition) at 10uM” value turned out to be 4.08%.

In the case of `CCC(C)NC(=O)CCc1c(C)nc2c(c(C)nn2-c2ccccc2)c1C` (stereo not drawn), the “hERG current change (%, negative = inhibition) at 10uM” value amounted to -1.82%.

Regarding `CC(=O)O.CC1(C)CC(=O)C2=C(C1)NC1=C(C(=O)c3ccccc31)C2c1cc([N+](=O)[O-])ccc1O` (stereo not drawn), the “hERG current change (%, negative = inhibition) at 10uM” value is recorded as -37.1%.

On to `O=C(NNC(=O)c1ccc([N+](=O)[O-])cc1)c1ccc(Br)cc1`, for which the “hERG current change (%, negative = inhibition) at 10uM” value came to 14.5%.

With `O=C(CN1CCOCC1)N1N=C(c2cccs2)CC1c1cccs1` (stereo not drawn), the “hERG current change (%, negative = inhibition) at 10uM” value is 18.9%.

Consider `OC(COc1ccc(-c2ccccc2)cc1)CN1CCOCC1` (stereo not drawn), for which the “hERG current change (%, negative = inhibition) at 10uM” value was determined as -19.7%.

For `CN(C)/C=C(/C(=O)c1ccc(Cl)c(Cl)c1)c1nnnn1-c1ccccc1`, the “hERG current change (%, negative = inhibition) at 10uM” value was determined as 9.85%.

Take `COC(=O)c1ccc(N2CCOCC2)c(F)c1`: the “hERG current change (%, negative = inhibition) at 10uM” value is 9.09%.

Regarding `CCN(c1ccc(OC)cc1)S(=O)(=O)c1csc(C(N)=O)c1`, the “hERG current change (%, negative = inhibition) at 10uM” value was 6.68%.

As for `N#Cc1ccsc1NC(=O)C1CCN(S(=O)(=O)c2cccs2)CC1`, the “hERG current change (%, negative = inhibition) at 10uM” value is on record as -20.2%.

In the case of `CN(C)N1C(=O)CC(N2CCCCC2)C1=O` (stereo not drawn), the “hERG current change (%, negative = inhibition) at 10uM” value is 6.08%.

For the compound `O=C(CNC(=O)c1ccccc1)NCc1nc2ccccc2[nH]1`, the “hERG current change (%, negative = inhibition) at 10uM” value is 3.76%.

With `COc1ccc(-c2csc3ncnc(N4CCN(CCO)CC4)c23)cc1`, the “hERG current change (%, negative = inhibition) at 10uM” value was found to be -1.12%.

As for `CC(C)CNC(=O)c1cccc(NC(=O)COc2cccc([N+](=O)[O-])c2)c1`, the “hERG current change (%, negative = inhibition) at 10uM” value is given as -24.7%.

As for `O=C(NCC(c1ccco1)N1CCN(c2ccccc2)CC1)c1ccc2c(c1)OCO2` (stereo not drawn), the “hERG current change (%, negative = inhibition) at 10uM” value was -5.86%.

`COc1cc(OC)cc(-c2cc3nc(C)c(CCC(=O)Nc4nc(C)cs4)c(C)n3n2)c1`: the “hERG current change (%, negative = inhibition) at 10uM” value was 10%.

In the case of `Nc1c2c(nc3ccccc13)CSCC2`, the “hERG current change (%, negative = inhibition) at 10uM” value was -57.3%.

For the compound `O=C(Nc1ccc(F)c(F)c1)C1CCN(S(=O)(=O)c2cccs2)CC1`, the “hERG current change (%, negative = inhibition) at 10uM” value was -53.7%.

Regarding `O=C1c2cccc(OCC(=O)N3CCCc4ccccc43)c2CCN1Cc1ccc(Br)cc1`, the “hERG current change (%, negative = inhibition) at 10uM” value amounted to 6.7%.

With `O=P(C1=C(N2CCOCC2)/C(=C\c2ccccc2)CC1)(N1CCOCC1)N1CCOCC1`, the “hERG current change (%, negative = inhibition) at 10uM” value is on record as -25.3%.

For `CCc1ccc(-c2cn3c(n2)SCC3)cc1`, the “hERG current change (%, negative = inhibition) at 10uM” value is 4.12%.

Regarding `Cc1cccc(NC(=O)c2ccc(Cl)c(S(=O)(=O)N3CCCCCC3)c2)n1`, the “hERG current change (%, negative = inhibition) at 10uM” value was -25.1%.

For the compound `CCN1CCN(C(=O)c2ccc(CNS(=O)(=O)c3cccc(OC)c3)cc2)CC1`, the “hERG current change (%, negative = inhibition) at 10uM” value stood at 40.7%.

For the compound `Cc1ccc([N+](=O)[O-])cc1NC(=O)c1ccc2c(c1)OCO2`, the “hERG current change (%, negative = inhibition) at 10uM” value is on record as 11.4%.

For the compound `Cc1ccc2sc(N(CCN(C)C)C(=O)c3ccc4ccccc4c3)nc2c1C.Cl`, the “hERG current change (%, negative = inhibition) at 10uM” value amounted to 18.7%.

Turning to `O=C(/C=C/c1ccc(Cl)cc1)NC(=S)N1C[C@H]2C[C@H](C1)c1cccc(=O)n1C2`, the “hERG current change (%, negative = inhibition) at 10uM” value is recorded as -53.1%.

For `CN1CCN(c2ccc(NC(=O)c3ccc(-c4cccc([N+](=O)[O-])c4)o3)cc2)CC1`, the “hERG current change (%, negative = inhibition) at 10uM” value came to 5.35%.

In the case of `Cc1c(NC(=O)CSc2nnc(N)s2)c(=O)n(-c2ccccc2)n1C`, the “hERG current change (%, negative = inhibition) at 10uM” value is reported as -10.4%.

Consider `CCOC(=O)C1=C(N)OC2=C(C(=O)CCC2)C1c1cccs1` (stereo not drawn), for which the “hERG current change (%, negative = inhibition) at 10uM” value was 1.13%.

Consider `COc1ccc(CCN(C)CC(=O)Nc2cc(C)nc3ccccc23)cc1OC.O=C(O)C(=O)O`, for which the “hERG current change (%, negative = inhibition) at 10uM” value is recorded as 5.34%.

For `Cc1cc(C(=O)Nc2c(C)nn(Cc3ccccc3)c2C)on1`, the “hERG current change (%, negative = inhibition) at 10uM” value is 1.26%.
